# Laboratory results published in ChEMBL document CHEMBL4513143, “CO-ADD screening of University of Natural Resources and Life (Austria) compounds”.
# Measured potencies and affinities stand elsewhere.
# Tests used:
# Klebsiella pneumoniae = conditions: Concentration 32 ug.mL-1; ASSAY_TEST Inhibition of Bacterial Growth; detection method Absorption (OD600); MEDIA CAMHB; plate type 384well; NBS; CORNING #3640; time 18 hr
# Candida albicans = conditions: 32 ug/mL
# Cryptococcus neoformans = conditions: Concentration 32 ug.mL-1; ASSAY_TEST Inhibition of Fungal Growth; detection method Resazurin; Absorption (OD600-OD570); plate type 384well; NBS; CORNING #3640
SMILES,Inhibition (Klebsiella pneumoniae) [%],Inhibition (Candida albicans) [%],Inhibition (Cryptococcus neoformans) [%]
OC[C@@H](O)[C@H]1OC(O)C[C@@H](O)[C@@H]1O (stereo not given in full),30.82,4.53,-12.95
N.O=C(O)C1(O)C[C@@H](O)[C@H](O)[C@@H]([C@@H](O)CO)O1 (stereo not given in full),28.17,3.34,-12.91
CCN(CC)CC.O=P(O)(O)OC1C[C@@H](O)[C@H](O)[C@@H]([C@H](O)CO)O1 (stereo not given in full),34.69,2.93,-6.2
CCN(CC)CC.C[C@@H](CC1O[C@H]([C@H](O)CO)[C@@H](O)[C@H](O)[C@@H]1O)OP(=O)(O)OC[C@H]1O[C@@H](n2cnc3c(N)ncnc32)[C@H](O)[C@@H]1O (stereo not given in full),9.8,-0.9,-12.32
CCN(CC)CC.C[C@H](CC1O[C@H]([C@H](O)CO)[C@@H](O)[C@H](O)[C@@H]1O)OP(=O)(O)OC[C@H]1O[C@@H](n2cnc3c(N)ncnc32)[C@H](O)[C@@H]1O (stereo not given in full),32.34,2.8,-3.79
CCN(CC)CC.C[C@@H](CC1O[C@H]([C@@H](O)CO)[C@@H](O)[C@H](O)[C@@H]1O)OP(=O)(O)O (stereo not given in full),41.76,0.34,-7.83
CCN(CC)CC.C[C@H](CC1O[C@H]([C@@H](O)CO)[C@@H](O)[C@H](O)[C@@H]1O)OP(=O)(O)O (stereo not given in full),38.35,1.33,-5.02
CC(=O)CC1O[C@H]([C@@H](O)CO)[C@@H](O)[C@H](O)[C@@H]1O (stereo not given in full),30.36,-0.45,-7.35
CCN(CC)CC.C[C@H](CC1O[C@H]([C@@H](O)CO)[C@@H](O)[C@H](O)[C@@H]1O)OP(=O)(O)OC[C@H]1O[C@@H](n2cnc3c(N)ncnc32)[C@H](O)[C@@H]1O (stereo not given in full),21.04,-0.71,-12.97
CCN(CC)CC.C[C@@H](CC1O[C@H]([C@@H](O)CO)[C@@H](O)[C@H](O)[C@@H]1O)OP(=O)(O)OC[C@H]1O[C@@H](n2cnc3c(N)ncnc32)[C@H](O)[C@@H]1O (stereo not given in full),27.9,0.32,-9
